Shown are actives, neighbours in structure and some others; about 18% of the full set was active somewhere.
GCN5L2 inh: GCN5L2 (KAT2A) acetyltransferase inhibition. GCN5L2 HAT assay, ThioGlo1 CoA-SH fluorescence. 0.21% of 390,000 active. Potency, µM (highest dose often 58.9 µM), most hits filed as inhibitors
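Enzyme at 20nM final was mixed with library compounds for 15 min at room temperature. Peptide H3(1-25) at 75uM, acetyl-CoA at 70uM and ThioGlo1 at 50uM were then added. Plates were read immediately and after 20 min (Ex340nm/Em540nm).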
VDR inhibitor: inhibitors of human vitamin D receptor. Potency, µM, most hits filed as inhibitors. P11473. AID 504847. 0.93% of 400,000 active. VDR-SRC2-3 peptide fluorescence polarization, 2 h
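Fluorescence polarization assay measuring small-molecule disruption of VDR binding to the coregulator peptide SRC2-3. Compounds were pin-transferred (23 nl) into the reagent mix and incubated 2 h at room temperature before reading.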
TDP1 inh: TDP1 (human) enzyme inhibition; Q9NUW8; recombinant TDP1, AlphaScreen DNA substrate cleavage; Potency, µM (series often up to 130 µM), actives largely listed as inhibitors; 0.28% of 350,000 active; further: nearly all actives have a fitted effect of over 40% in size
Target sequence (Q9NUW8 whole entry, looked up): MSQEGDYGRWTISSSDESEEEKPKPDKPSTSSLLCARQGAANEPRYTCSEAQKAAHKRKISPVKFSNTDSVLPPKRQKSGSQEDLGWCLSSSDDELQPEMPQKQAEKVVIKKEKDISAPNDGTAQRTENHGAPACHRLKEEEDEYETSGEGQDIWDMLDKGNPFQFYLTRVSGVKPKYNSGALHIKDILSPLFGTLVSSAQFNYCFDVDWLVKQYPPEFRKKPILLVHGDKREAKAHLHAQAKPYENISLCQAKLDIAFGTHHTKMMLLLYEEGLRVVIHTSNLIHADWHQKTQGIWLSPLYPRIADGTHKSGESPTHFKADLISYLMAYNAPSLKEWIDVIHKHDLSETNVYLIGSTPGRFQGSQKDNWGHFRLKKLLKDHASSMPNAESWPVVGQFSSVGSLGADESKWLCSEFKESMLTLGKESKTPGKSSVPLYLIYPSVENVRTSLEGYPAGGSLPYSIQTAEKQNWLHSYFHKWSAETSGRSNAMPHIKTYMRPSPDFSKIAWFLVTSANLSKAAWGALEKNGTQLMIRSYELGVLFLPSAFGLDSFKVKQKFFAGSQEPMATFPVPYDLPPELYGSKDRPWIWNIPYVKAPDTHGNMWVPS
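AlphaScreen read-out: signal falls as enzyme removes the 3' tyrosine-FITC from a 5'-biotinylated DNA oligo (15 nM, 5 min, RT). Enzyme was E. coli-made recombinant Tdp1 at 1 nM, exposed to compound for 15 min beforehand; beads 10 ug/ml, 10 min.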
PLK1 PBD inh: blocks phosphopeptide binding to human PLK1 polo-box domain. 2.8% of 360,000 active. Potency, µM, hits mostly inhibitors. Plk1 PBD binding of FITC phosphopeptide, fluorescence polarization. P53350; further: series mostly up to about 57 µM; nearly all actives have a fitted effect of over 65% in size
DT40 TDP1 no CPT: qHTS for Inhibitors of human tyrosyl-DNA phosphodiesterase 1 (TDP1): qHTS in cells in absence of CPT; 15% of 420,000 active; DT40 Tdp1-/- hTDP1 cells, no CPT, ATP luminescence, 48 h; AID 686978, 2013; Potency, µM (series often up to 46.2 µM), most hits filed as inhibitors; further: nearly all actives have a fitted effect of over 55% in size
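Cells were dispensed at 400 per well, compounds added by pin tool, plates incubated ≥48 hr at 37 °C, then CellTiter-Glo added for 30 min at room temperature before luminescence reading. Line: DT40 Tdp1-/- complemented with hTDP1; camptothecin omitted.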
TDP1 cell CPT: DT40-hTDP1 cell growth loss with CPT; 12% of 420,000 active; AID 686979; Potency, µM (doses to about 46.2 µM), hits mostly inhibitors; chicken DT40 Tdp1-/-;hTDP1 cells + 20 nM CPT, ATP luminescence, 48 h; further: nearly all actives have a fitted effect of over 55% in size
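Cell growth measured by CellTiter-Glo luminescence after a minimum 48 h, 37 C compound exposure with 20 nM CPT in Tdp1-knockout DT40 cells stably expressing hTDP1, seeded 400/well; qHTS titration format.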
Of the large screens only hits and unclear results are named; the others gave an inactive call. The call rests on the fitted dose curve; in most records, active means well fitted curve in the direction sought with a large enough effect; inconclusive means small, poorly fitted or top-dose-only effect, or another doubt; inactive means no such curve, though single readings can be large; an effect the other way counts as inactive or inconclusive.

Cc1cnc(SCc2ccccn2)nc1C1CCCN(C(=O)c2ccc3[nH]c(C)c(C)c3c2)C1 (stereo unspecified)	DT40 TDP1 no CPT inconclusive (no result: GCN5L2 inh, VDR inhibitor, TDP1 inh, PLK1 PBD inh)
COc1ccc(CNC(=O)CSc2nc(-c3ccccc3)cc(-c3cccs3)c2C#N)cc1	DT40 TDP1 no CPT inconclusive, TDP1 cell CPT 15µM
Cc1ccc(S(=O)(=O)c2cn(Cc3ccc(F)cc3)c3cc(F)c(F)cc3c2=O)cc1	none (no result: PLK1 PBD inh)
CCOC(=O)Cn1nc(C)c(NC(=O)COc2ccc(F)cc2F)c1C	none (no result: VDR inhibitor, PLK1 PBD inh, DT40 TDP1 no CPT, TDP1 cell CPT)
CC(NC(=S)NCc1ccccc1)C12CC3CC(CC(C3)C1)C2 (stereo unspecified)	none
O=C(c1ccccc1)C1CN(c2ccccc2)CC1c1ccc(Cl)cc1 (stereo unspecified)	DT40 TDP1 no CPT 16µM, TDP1 cell CPT inconclusive
COc1cccc(C(=O)C2CN(c3ccccc3)CC2c2ccc(Cl)cc2)c1 (stereo unspecified)	VDR inhibitor inconclusive, TDP1 cell CPT inconclusive
CCOC(=O)c1c(C)oc2ncnc(N3CCN(c4ccc(C)cc4C)CC3)c12	DT40 TDP1 no CPT 23.1µM, TDP1 cell CPT 20.6µM (no result: PLK1 PBD inh)
COc1ccc(NC(=O)c2cccc3c(-c4cccnc4)coc23)cc1	DT40 TDP1 no CPT 21µM, TDP1 cell CPT 12µM (no result: GCN5L2 inh, VDR inhibitor, TDP1 inh)
O=C(O)c1ccccc1NC(=O)c1ccccc1Nc1ccccc1	GCN5L2 inh inconclusive, PLK1 PBD inh 29.9µM, DT40 TDP1 no CPT inconclusive, TDP1 cell CPT inconclusive (no result: TDP1 inh)
CCc1ccc(C(=O)c2cn(CC(=O)Nc3ccc4c(c3)OCCO4)c3ccc(F)cc3c2=O)cc1	none (no result: PLK1 PBD inh)
O=C(COC(=O)CC1CC2CCC1C2)Nc1cccc(S(=O)(=O)NC2=NCCCCC2)c1 (stereo unspecified)	VDR inhibitor inconclusive, PLK1 PBD inh 21.2µM, DT40 TDP1 no CPT 29.1µM, TDP1 cell CPT inconclusive
Cc1nc2c(OCc3ccc(OC(F)F)cc3)cccn2c1N(C)C(=O)CCC1CCCC1	DT40 TDP1 no CPT 10.3µM, TDP1 cell CPT 13µM (no result: GCN5L2 inh, VDR inhibitor, TDP1 inh)
CC(=O)NC(c1ccc(Cl)cc1Cl)c1ccc2cccnc2c1O (stereo unspecified)	VDR inhibitor inconclusive, DT40 TDP1 no CPT 4.6µM, TDP1 cell CPT 3.7µM (no result: TDP1 inh)
Cc1cccc(CCNC(=O)CCc2c(C)nc3c(-c4ccc(F)cc4)c(C)nn3c2C)c1	DT40 TDP1 no CPT 9.2µM, TDP1 cell CPT inconclusive (no result: PLK1 PBD inh)
O=C(NCc1ccccc1)c1cc(C2CCCCN2C(=O)c2cccs2)on1 (stereo unspecified)	DT40 TDP1 no CPT inconclusive, TDP1 cell CPT 18µM (no result: GCN5L2 inh, VDR inhibitor, TDP1 inh)
Cc1c(Cl)cccc1NC(=O)CC(c1ccc(F)cc1)N1Cc2ccccc2C1=O (stereo unspecified)	DT40 TDP1 no CPT 21µM, TDP1 cell CPT 23µM (no result: PLK1 PBD inh)
COc1ccc(NN=Nc2nc3c([nH]2)c(=O)n(C)c(=O)n3C)cc1	VDR inhibitor inconclusive, PLK1 PBD inh 4.7µM, DT40 TDP1 no CPT inconclusive, TDP1 cell CPT 21µM
O=C(Nc1cccc2ccccc12)c1ccc([N+](=O)[O-])o1	DT40 TDP1 no CPT 25.9µM, TDP1 cell CPT 14.6µM (no result: TDP1 inh)
CS(=O)(=O)Nc1cccc(-c2nc(N3CCNCC3)c3ccccc3n2)c1	DT40 TDP1 no CPT inconclusive, TDP1 cell CPT inconclusive (no result: PLK1 PBD inh)
CCn1c(CNc2nc3ccccc3n2C(C)C)nc2ccccc21	DT40 TDP1 no CPT 10µM, TDP1 cell CPT 15µM
CS(=O)(=O)Nc1ccccc1-c1cccc2nccn12	none (no result: GCN5L2 inh, VDR inhibitor, TDP1 inh)
COc1ccccc1NC(=O)c1ccccc1Nc1ccccc1	DT40 TDP1 no CPT inconclusive, TDP1 cell CPT inconclusive (no result: TDP1 inh)
O=C(OC1CC2CC1[C@H]1CCCCN1C2=O)N1CCC(c2ccccc2)CC1 (stereo partly specified)	DT40 TDP1 no CPT 16.4µM, TDP1 cell CPT inconclusive (no result: GCN5L2 inh, VDR inhibitor, TDP1 inh)
Cc1nn(CC(O)COc2ccc3c(c2)CCC3)c(C)c1C (stereo unspecified)	PLK1 PBD inh 3.36µM, DT40 TDP1 no CPT 20.6µM, TDP1 cell CPT inconclusive
Nc1ccn([C@@H]2O[C@H](C(=O)N3CCCN(Cc4cccs4)CC3)[C@@H](O)[C@H]2O)c(=O)n1	none (no result: GCN5L2 inh, VDR inhibitor, TDP1 inh)
Cc1cc(C)c(S(=O)(=O)NCC(c2ccc(N(C)C)cc2)N2CCc3ccccc32)c(C)c1 (stereo unspecified)	DT40 TDP1 no CPT inconclusive, TDP1 cell CPT 18µM (no result: PLK1 PBD inh)
Cc1cccc(Cn2c(SCc3ccc(C(=O)NC4CCCC4)cc3)nc3ccncc32)c1	DT40 TDP1 no CPT inconclusive, TDP1 cell CPT inconclusive (no result: PLK1 PBD inh)
CCc1ccc(-n2c(=O)c3c4c(sc3n(CC(=O)NCCCOC)c2=O)CCC4)cc1	DT40 TDP1 no CPT inconclusive, TDP1 cell CPT inconclusive (no result: PLK1 PBD inh)

High-throughput results from PubChem BioAssay.
